LMNA splice mod: modulators of lamin A splicing. Potency, µM (series often up to 46.1 µM), for the others: top-dose ratio change, negative = inhibition, hits mostly inhibitors. HeLa LMNA splicing GFP/RFP minigene ratio, 48 h. 200,000 tested, 0.01% active; active = well fitted inhibition curve with a large enough effect in the signal ratio, with a control signal flat, not every such curve was filed as active; inconclusive = small, poorly fitted or top-dose-only effect, or effect the other way, or a change in a side signal; the % refers to the signal ratio; also: potency is read from the fitted curve at half-maximal effect; % is scaled to controls: 0 for no effect and ±100 for the full control effect
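S3 HeLa cells stably expressing lamin A-EGFP splicing minigene plus DsRed2, 600 cells/well, 48 h compound exposure at 37C. Laser-scanning cytometry; analysed as GFP (500-530 nm)/RFP (575-640 nm) total intensity ratio; 0.5% DMSO vehicle.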
ALOX12 inhib: 12-hLO (ALOX12) enzyme inhibition. purified 12-hLO, xylenol orange hydroperoxide absorbance. Potency, µM (titrated, usually from 57.1 µM), for the others: at the top dose activity change, negative = inhibition, actives largely listed as inhibitors. 150,000 tested, 0.12% active. AID 1452; active = well fitted inhibition curve with a large enough effect; inconclusive = small, poorly fitted or top-dose-only effect; also: potency is read from the fitted curve at half-maximal effect; % is scaled to controls: 0 for no effect and ±100 for the full control effect; nearly all actives have a fitted effect of over 55% in size
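Xylenol orange chromogenic assay: hydroperoxide from 12hLO oxidises Fe(II), giving red-shifted Fe(III)-XO absorbance. Conditions: 150 nM enzyme, 40 uM arachidonic acid, 25 mM Hepes pH 7.0, 0.01% Triton X-100, 30 min, room temperature.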
HPGD block: HPGD (human) dehydrogenase inhibition; P15428; purified HPGD, NADH fluorescence kinetic, PGE2 substrate; Potency, µM, without a hit: at the top dose activity change, negative = inhibition, actives largely listed as inhibitors; 150,000 tested, 4.3% active; also: potency is read from the fitted curve at half-maximal effect; % is scaled to controls: 0 for no effect and ±100 for the full control effect
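20 nM HPGD preincubated 15 min at room temperature with compound in 50 mM Tris-HCl pH 8, 0.01% Tween 20. Started with 1 mM NAD+ and 30 uM prostaglandin E2; NADH fluorescence (360/450 nm) read 5 times over 30-s intervals, last minus first.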
PNC inhibitor: inhibitors of perinucleolar compartment assembly. PC3M PTB-GFP, PNC prevalence imaging, 16 h; active compounds read low. activity change (PNC), negative = inhibition, % at 10 µM. 140,000 tested, 3.1% active;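 active = readout at or below -70, meaning at least 70% loss of cells showing the perinucleolar compartment, a nuclear body marking cancer cells; inconclusive = readout between -30 and a set limit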;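 also: plate controls were DMSO wells for no effect and camptothecin positive control wells for full effect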
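Read-out is percentage of cells bearing a perinucleolar compartment, from automated 20x imaging of fixed, Hoechst-stained PC3M PTB-GFP cells. Cells were seeded 4 h, then exposed 16 h to compound (23 nl of library stock) in duplicate plates.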
ALDH1A1 inh-1: ALDH1A1 (human) enzyme inhibition | P00352 | Purified ALDH1A1, NADH fluorescence, propionaldehyde substrate | Potency, µM (titrated, usually from 75.3 µM), for the others: at the highest dose activity, negative = inhibition, hits mostly inhibitors | 220,000 tested, 7.3% active | AID 1030;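 also: potency is read from the fitted curve at half-maximal effect; plate controls were no enzyme wells and a reference inhibitor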
Target sequence (P00352 whole entry, looked up): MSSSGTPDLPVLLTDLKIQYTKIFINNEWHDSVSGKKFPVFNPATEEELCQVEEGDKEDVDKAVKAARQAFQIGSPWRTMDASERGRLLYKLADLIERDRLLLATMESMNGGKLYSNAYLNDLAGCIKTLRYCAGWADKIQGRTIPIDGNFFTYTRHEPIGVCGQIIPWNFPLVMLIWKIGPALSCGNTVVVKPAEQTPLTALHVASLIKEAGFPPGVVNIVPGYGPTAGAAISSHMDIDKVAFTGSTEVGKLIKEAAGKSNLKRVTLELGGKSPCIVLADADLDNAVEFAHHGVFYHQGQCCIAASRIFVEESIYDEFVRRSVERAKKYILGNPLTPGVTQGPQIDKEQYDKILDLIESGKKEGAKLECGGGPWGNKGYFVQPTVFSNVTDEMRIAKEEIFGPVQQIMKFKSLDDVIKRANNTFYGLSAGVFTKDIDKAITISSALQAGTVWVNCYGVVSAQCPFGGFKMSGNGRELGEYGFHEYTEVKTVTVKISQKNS
HPGD inh conf: human HPGD enzyme inhibition, confirmation; shares compounds with HPGD block; recombinant HPGD, NADH fluorescence, PGE2 substrate; Potency, µM (highest dose often 57.1 µM), for the others: at the top dose activity change, negative = inhibition, actives largely listed as inhibitors; 90 tested, 90% active; calls by dose curve
ALDH1A1 inh-2: Inhibits human ALDH1A1, confirmation and counter-screen; shares compounds with ALDH1A1 inh-1; purified ALDH1A1, NADH fluorescence, propionaldehyde/NAD+; Potency, µM (top dose mostly 57.1 µM), for the others: at the top dose activity change, negative = inhibition, most hits filed as inhibitors; 90 tested, 90% active; AID 493210; calls by dose curve
* hit, by the source's call; ? = inconclusive; · = no result shown; [ ] = another dose, or the depositor's remark. Compounds with a hit are over-represented: about 10% of the library has one in this group of screens. Unless noted, calls follow the shape of the dose curve; as a rule, active = well fitted inhibition curve with a large enough effect (not every such curve was filed as active); inconclusive = small, poorly fitted or top-dose-only effect, or another doubt; inactive = no such curve, though single readings can be large or run the other way.

SMILES	LMNA splice mod	ALOX12 inhib	HPGD block	PNC inhibitor	ALDH1A1 inh-1	ALDH1A1 inh-2	others
COc1cccc(NC(=S)N(CCc2ccc(OC)c(OC)c2)Cc2ccccn2)c1	-11%[46 µM]	·	·	·	?	·
CN(Cc1ccccc1)Cc1nc2c(c(=O)n(C)c(=O)n2C)n1CCCc1ccccc1	14%	-4%	-5%	?	0.71µM*	0.56µM*
COc1ccc(NC(=O)c2ccc3nc(CCc4ccccc4)oc3c2)cc1	6%[46 µM]	·	·	·	·	·
COc1ccccc1NC(=O)CN1CCN(CC(=O)Nc2ccc3c(c2)OCCO3)CC1	1%	-3%	-2%	9	3.5µM*	3.2µM*
COc1ccccc1CN1CCC2(CC1)CCN(C(C)=O)CC2	·	0%	-7%	·	1%	·
CSCCC(NC(=O)c1cccc([N+](=O)[O-])c1)C(=O)O (stereo unspecified)	-7%	-2%	-7%	-22	3%	·
COc1ccccc1CN(CC(=O)NCc1ccc2c(c1)OCO2)C(=O)c1ccc2c(c1)OCCO2	-6%	-11%	-1%	46	0.079µM*	0.045µM*
CCCN1C(=O)c2ccc(C(=O)Nc3cc(C)on3)cc2C1=O	-9%	3%	-8%	?	0.4µM*	0.79µM*
Cc1ccc(Cn2c(CN3CCN(C(=O)c4ccco4)CC3)nc3c2c(=O)n(C)c(=O)n3C)cc1	-2%	-12%	-11%	-6	0.16µM*	0.5µM*
COc1ccc(NC(=O)CN2CCCCC2)cc1	15%	-5%	-25%	-6	-18%	·
Cc1ccc(NCCC(=O)c2cccc([N+](=O)[O-])c2)c(C)c1	?	0%	-19%	-84*	0.13µM*	0.4µM*
O=C(CCc1ccc(Oc2cc([N+](=O)[O-])cc([N+](=O)[O-])c2)cc1)NC1CCCC1	?	-4%	16µM*	114	-6%	·	HPGD inh conf=5µM*
COc1ccccc1-n1nnnc1SCC(=O)Nc1cc(C)on1	-2%	4%	-8%	?	0.71µM*	0.89µM*
COC(=O)COc1ccc(S(=O)(=O)NCCC2=CCCCC2)cc1C	-1%	-10%	-1%	-11	-6%	·
COc1ccc(Cl)cc1NC(=O)Cc1ccc(NC(=O)N2CCCCc3ccccc32)cc1	4%[46 µM]	·	·	·	·	·
CSc1ncnc2c1ncn2[C@@H]1O[C@@H](CO)[C@H](O)O[C@@H]1O	·	-5%[11.4 µM]	-3%	·	8%[13.5 µM]	·
COc1ccc(CCN(C)CCCN2CC(c3ccccc3)CC2=O)cc1OC (stereo unspecified)	·	·	·	·	-7%	·
COc1ccc(-c2cc(=O)c3c(O)c(OC)c(OC)c(OC)c3o2)cc1	-9%	-1%	-11%	·	0.11µM*	0.63µM*
CC1=C(C(=O)OCC(C)C)C(c2cccs2)NC(=S)N1 (stereo unspecified)	-9%	?	·	?	0.13µM*	0.25µM*
Cc1ccc(NC(=O)c2sc(-n3nc(C)c(Cc4ccc5c(c4)OCO5)c3C)nc2C)cc1Cl	27%[46 µM]	·	·	·	·	·
OCCC1CN(C2CCN(c3ccccc3F)CC2)CCN1Cc1ccccc1 (stereo unspecified)	-3%[46 µM]	·	·	·	7%	·
Cc1ccc(-n2cc(C(=O)c3ccccc3O)cn2)cc1	-4%	-5%	?	16	?	·
CN1CCN(C2=Cc3cc(Cl)ccc3Sc3cc(F)ccc32)CC1	?	-4%	-29%	43	-10%	·
Cc1ccc(C2C(C(=O)c3sc(C)nc3C)=C(O)C(=O)N2CCN2CCOCC2)o1 (stereo unspecified)	9%	-3%	-6%	22	?	·
COc1ccc(CNC(=O)C(c2ccco2)N(Cc2cccs2)C(=O)Cc2cccs2)cc1 (stereo unspecified)	?	-5%	-24%	-12	0.63µM*	1.3µM*
O=C(N[C@@H](Cc1ccccc1)C(=O)CCl)OCc1ccccc1	?	-4%	11µM*	·	0.35µM*	0.25µM*
CCCN1C(=O)c2ccc(C(=O)Nc3nccs3)cc2C1=O	1%	-5%	0%	-85*	0.28µM*	0.4µM*

From PubChem BioAssay
